Source: PubChem BioAssay (Tox21)
Results filed as inconclusive are left out. Activity calls are given as the source filed them. Unless noted, the call rests on the fitted dose curve; in most records, active means well fitted curve in the direction sought with a large enough effect in the repeat runs; inconclusive means weak or mixed curves; inactive means no such curve, though single readings can be large; an effect the other way counts as inactive or inconclusive.

What was measured:
[1] = qHTS assay to identify small molecule antagonists of the estrogen related receptor (ERR) signaling pathway from Tox21 library - cell viability counter screen (AID 1224834); further: nearly all actives have a fitted effect of over 30% in size; further: potency means the concentration at half of the fitted maximal effect
Outline: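 Viability readout (CellTiter-Fluor fluorescence, 30 min at 37 C) multiplexed with the ERR assay; cells treated 17.5 h at 37 C with compounds delivered in DMSO.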

[2] = biological target: Luciferin 4-monooxygenase (Photinus pyralis) (UniProt P08659); assay: qHTS assay to identify small molecule inhibitors of firefly luciferase (AID 1224835); further: nearly all actives have a fitted effect of over 25% in size; further: potency means the concentration at half of the fitted maximal effect
Outline: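 Quantitative HTS format; KM concentrations of both substrates. Purified P. pyralis FLuc activity quantified from luminescence images.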

[3] = qHTS assay to identify small molecule agonists of the constitutive androstane receptor (CAR) signaling pathway - cell viability counter screen (AID 1224836); further: nearly all actives have a fitted effect of over 45% in size
Outline: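 Viability read-out: CellTiter-Fluor fluorescence after 23 h compound exposure at 37 C/5% CO2 in double-stable HepG2-CYP2B6-hCAR cells, with PK11195 present at 0.75 uM final; compounds tested in 15-point titration.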

[4] = qHTS assay to identify small molecule antagonists of the estrogen related receptor signaling pathway with the pleiotropic PPARgamma coactivator (PGC) from Tox21 10K library - cell viability counter screen (AID 1224840; active means well fitted cell-killing curve with a large enough effect in the repeat runs, not every such curve was filed as active; further: nearly all actives have a fitted effect of over 40% in size)
Outline: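 Compounds in DMSO, alongside positive and negative controls, were pinned onto PGC/ERR cells (2,000 per well). Exposure lasted 17.5 hours at 37 C, followed by a 30-minute CellTiter-Fluor incubation and fluorescence reading.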

[5] = biological target: Thyrotropin receptor (Homo sapiens) (UniProt P16473); assay: qHTS assay to identify small molecule agonists of the thyroid stimulating hormone receptor (TSHR) signaling pathway (AID 1224843; calls by dose curve; further: nearly all actives have a fitted effect of over 45% in size)
Outline: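 TSHR-expressing HEK293 cells (800 per well) were exposed to compounds for 30 min at room temperature. cAMP was then detected by HTRF competition with cAMP-d2 and anti-cAMP cryptate, read after 1 h at room temperature. Fifteen concentrations, triplicate.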

[6] = qHTS assay to identify small molecule agonists of the hypoxia (HIF-1) signaling pathway - cell viability counter screen (AID 1224844; calls by dose curve; further: nearly all actives have a fitted effect of over 50% in size)
Outline: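 Luminescent ATP content (CellTiter-Glo, 30 min, room temperature) served as the viability measure in HRE-bla ME-180 cells exposed to compounds for 17 hrs in low-serum medium (0.5% dialyzed FBS).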

[7] = qHTS assay to identify small molecule agonists of H2AX (AID 1224845; active means well fitted activation curve with a large enough effect in the signal ratio in the repeat runs, not every such curve was filed as active; the % refers to the signal ratio)
Outline: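 Wild-type CHO-K1 cells plated overnight, then exposed 3 hr at 37C to compounds at 15 concentrations (0.76% DMSO). Lysed, then HTRF anti-pH2AX(S139)-cryptate/anti-H2AX-d2 detection after 24 hr at room temperature; emissions 665 and 620 nm.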

[8] = qHTS assay to identify small molecule agonists of the hypoxia (HIF-1) signaling pathway (AID 1224846; active means well fitted activation curve with a large enough effect in the signal ratio in the repeat runs, not every such curve was filed as active; the % refers to the signal ratio)
Outline: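 Measured by blue/green FRET after loading CCF4-AM: beta-lactamase expressed from a hypoxia response element in ME-180 cells. Test agents were delivered in DMSO and left 17 hrs; cells had been plated 5 hrs earlier in low-serum (0.5% dialyzed FBS) medium.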

[9] = qHTS assay to identify small molecule agonists of H2AX - cell viability counter screen (AID 1224847; calls by dose curve; further: top concentration of the series differs between compounds; nearly all actives have a fitted effect of over 30% in size)
Outline: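 CHO-K1 wt, 1000 cells/well, o/n 37C; cpds 15 conc, 3 h 37C, 0.76% DMSO; CellTiter-Glo, 30 min RT, luminescence.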

[10] = qHTS RealTime-Glo MT Cell Viability Assay in HepG2 cells - 24 hour (AID 1224867); further: nearly all actives have a fitted effect of over 50% in size
Outline: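 HepG2 cells (600/well) were dispensed with RealTime-Glo reagents, incubated 5 h at 37 °C, then treated with compounds in DMSO for up to 40 h. Nonlytic NanoLuc luminescence reflecting viable cells was read at each stated time point.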

[11] = qHTS RealTime-Glo MT Cell Viability Assay in HEK293 cells - 32 hour (AID 1224868); further: nearly all actives have a fitted effect of over 50% in size; further: potency means the concentration at half of the fitted maximal effect; on activity change, negative = cytotoxic: top concentration of the series differs between compounds
Outline: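 HEK293 cells seeded with NanoLuc/prosubstrate reagent, rested 5 h at 37 C, then dosed and kept at 37 C up to 40 h. Nonlytic real-time luminescence from viable cells read at 0, 8, 16, 24, 32 and 40 h.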

[12] = A CellTox Green Cytotoxicity Assay to monitor cytotoxicity in HEK293 cells - 0 hour (AID 1224869); further: nearly all actives have a fitted effect of over 50% in size
Outline: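 Each value comes from one timepoint of a single continuous run in which HEK293 cells with CellTox Green were exposed to compound for up to 40 h at 37 C, dye fluorescence rising with cell death.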

[13] = qHTS assay to identify small molecule antagonists of the constitutive androstane receptor (CAR) signaling pathway - cell viability counter screen (AID 1224837); further: nearly all actives have a fitted effect of over 45% in size; further: potency means the concentration at half of the fitted maximal effect
Outline: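 Fluorescence from CellTiter-Fluor served as the viability signal. Human hepatoma HepG2 cells stably bearing hCAR and CYP2B6-2.2kb received compound plus CITCO (50 nM final) for 23 hr.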

[14] = biological target: Nuclear receptor subfamily 1 group I member 3 (Homo sapiens) (UniProt Q14994); assay: qHTS assay to identify small molecule antagonists of the constitutive androstane receptor (CAR) signaling pathway (AID 1224838);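 further: HepG2 cells stably expressing hCAR with CYP2B6 luciferase reporter stimulated by CITCO; nearly all actives have a fitted effect of over 40% in size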
Outline: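 Quantitative HTS in double-stable HepG2-CYP2B6-hCAR cells. After 4 h plating, cells get compound (15 concentrations) and CITCO at 50 nM final, incubate 24 h at 37 C, then ONE-Glo luminescence is read.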

[15] = biological target: Nuclear receptor subfamily 1 group I member 3 (Homo sapiens) (UniProt Q14994); assay: qHTS assay to identify small molecule agonists of the constitutive androstane receptor (CAR) signaling pathway (AID 1224839); further: nearly all actives have a fitted effect of over 15% in size; further: potency means the concentration at half of the fitted maximal effect;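 on activation: HepG2 cells stably carrying human CAR and a CYP2B6 luciferase reporter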
Outline: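 Luminescence read-out (ONE-Glo, 30 min, room temperature) from double-stable HepG2-CYP2B6-hCAR cells exposed 24 h to 15-point compound series in presence of 0.75 uM PK11195 final.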

[16] = qHTS assay to identify small molecule agonists of the estrogen related receptor signaling pathway with the pleiotropic PPARgamma coactivator (PGC) from Tox21 10K library (AID 1224842); further: nearly all actives have a fitted effect of over 15% in size; further: potency means the concentration at half of the fitted maximal effect
Outline: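 PGC/ERR reporter cells (NTP line) were seeded 2,000 per well, rested 6 h at 37 C/5% CO2, then pin-dosed with compounds in DMSO for 18 h at 37 C; luciferase read by One-Glo luminescence after 30 min at room temperature.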

[17] = qHTS assay to identify small molecule antagonists of the estrogen related receptor (ERR) signaling pathway from Tox21 library (AID 1224848); further: nearly all actives have a fitted effect of over 50% in size
Outline: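 Cells: ERR line, 2,000/well; 6 h preincubation 37 C/5% CO2. Cpd in DMSO via pin tool; 18 h, 37 C. ONE-Glo, 30 min RT, luminescence.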

[18] = qHTS assay to identify small molecule agonists of the estrogen related receptor (ERR) signaling pathway from Tox21 library (AID 1224849; calls by dose curve; further: nearly all actives have a fitted effect of over 15% in size); details: ERR reporter cell line, ONE-Glo luciferase, 18 h; at 92.4 µM (top of the series) unless noted
Outline: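 We plated ERR reporter cells, waited 6 h, added compounds in DMSO by pin tool and incubated them 18 h at 37 C. ONE-Glo was then added and luminescence read after 30 min.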

[19] = qHTS assay to identify small molecule antagonists of the estrogen related receptor signaling pathway with the pleiotropic PPARgamma coactivator (PGC) from Tox21 10K library (AID 1224841; call rule not given here)
Outline: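 Compound exposure ran 18 hours at 37 C in PGC/ERR cells (2,000/well) that had first rested 6 hours in a 37 C/5% CO2 incubator. Luciferase activity was then detected with One-Glo after a 30-minute room-temperature step.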
On the % scale 0 is the no-effect control and ±100 the full control effect.

Thyrotropin receptor (Homo sapiens), sequence (P16473 whole entry, looked up): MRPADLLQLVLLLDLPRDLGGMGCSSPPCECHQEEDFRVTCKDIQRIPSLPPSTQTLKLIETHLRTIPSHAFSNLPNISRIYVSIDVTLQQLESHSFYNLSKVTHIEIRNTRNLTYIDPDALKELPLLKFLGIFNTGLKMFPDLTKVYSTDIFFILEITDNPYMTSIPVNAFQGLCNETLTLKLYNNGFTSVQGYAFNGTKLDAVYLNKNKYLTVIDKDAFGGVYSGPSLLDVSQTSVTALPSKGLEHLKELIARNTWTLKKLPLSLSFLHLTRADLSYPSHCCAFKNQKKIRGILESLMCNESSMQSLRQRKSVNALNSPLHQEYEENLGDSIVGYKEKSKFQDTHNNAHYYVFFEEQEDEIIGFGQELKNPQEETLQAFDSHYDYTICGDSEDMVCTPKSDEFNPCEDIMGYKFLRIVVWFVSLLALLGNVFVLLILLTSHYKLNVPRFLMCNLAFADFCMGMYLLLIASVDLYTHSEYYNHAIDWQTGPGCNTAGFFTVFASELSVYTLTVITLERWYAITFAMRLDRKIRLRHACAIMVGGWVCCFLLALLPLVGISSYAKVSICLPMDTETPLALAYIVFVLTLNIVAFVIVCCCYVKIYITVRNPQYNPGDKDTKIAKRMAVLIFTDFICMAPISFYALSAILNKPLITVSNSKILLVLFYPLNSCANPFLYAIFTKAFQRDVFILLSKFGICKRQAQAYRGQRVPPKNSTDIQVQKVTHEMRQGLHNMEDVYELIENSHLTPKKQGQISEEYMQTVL
Nuclear receptor subfamily 1 group I member 3 (Homo sapiens), sequence (Q14994 whole entry, looked up): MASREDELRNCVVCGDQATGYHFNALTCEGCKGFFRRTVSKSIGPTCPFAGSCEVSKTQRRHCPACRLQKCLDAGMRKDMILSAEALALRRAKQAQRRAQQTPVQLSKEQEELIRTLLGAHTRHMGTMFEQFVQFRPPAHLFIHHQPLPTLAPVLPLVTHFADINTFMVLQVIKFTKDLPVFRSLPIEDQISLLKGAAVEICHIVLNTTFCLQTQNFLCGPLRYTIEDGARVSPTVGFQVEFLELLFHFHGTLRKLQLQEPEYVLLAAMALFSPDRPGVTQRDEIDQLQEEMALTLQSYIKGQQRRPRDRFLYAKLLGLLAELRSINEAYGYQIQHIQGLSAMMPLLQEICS
Luciferin 4-monooxygenase (Photinus pyralis), sequence (P08659 whole entry, looked up): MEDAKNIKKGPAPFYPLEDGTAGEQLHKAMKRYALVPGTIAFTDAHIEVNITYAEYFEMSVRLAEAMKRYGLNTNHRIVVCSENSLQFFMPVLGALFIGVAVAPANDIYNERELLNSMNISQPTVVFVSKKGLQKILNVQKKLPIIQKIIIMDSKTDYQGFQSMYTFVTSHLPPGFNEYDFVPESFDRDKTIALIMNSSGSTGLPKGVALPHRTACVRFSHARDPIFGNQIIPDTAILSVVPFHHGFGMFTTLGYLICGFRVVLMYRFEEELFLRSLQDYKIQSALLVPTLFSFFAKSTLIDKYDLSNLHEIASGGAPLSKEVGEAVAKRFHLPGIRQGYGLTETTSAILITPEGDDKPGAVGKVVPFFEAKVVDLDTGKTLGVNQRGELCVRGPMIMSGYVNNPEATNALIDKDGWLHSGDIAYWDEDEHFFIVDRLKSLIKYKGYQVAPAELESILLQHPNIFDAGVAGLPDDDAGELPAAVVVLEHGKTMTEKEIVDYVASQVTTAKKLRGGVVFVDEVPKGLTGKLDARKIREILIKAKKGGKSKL

CCC(C)CCCC(C)(C)O (configuration not stated)
inactive: Potency [1] | Potency [2] | Potency [3] | Potency [4] | Potency [5] | Potency [6] | Potency [7] | outcome [8] | Potency [9] | outcome [10] | Potency [11] | Potency [12]

O=C(O)c1ccccc1[N+](=O)[O-]
inactive: Potency [1] | Potency [2] | Potency [13] | Potency [4] | Potency [5] | Potency [6] | Potency [7] | outcome [8] | Potency [9] | outcome [10] | Potency [11] | Potency [12]

COc1cc(CNC(=O)CCCC/C=C/C(C)C)ccc1O
inactive: Potency [1] | Potency [2] | Potency [13] | Potency [4] | Potency [5] | Potency [6] | Potency [7] | outcome [10] | Potency [12]
active: Potency [11] 7.56 µM

O=C(O)c1ccc2c(c1)nc(C(=O)NC1CCN(C3CC3)CC1)n2Cc1cc(-c2ccc(Cl)s2)on1
inactive: viability change, negative = cytotoxic [1] -4.05% [at 19 µM] | activity change, negative = inhibition [2] -1.8% [at 23.6 µM] | activity change, negative = cytotoxicity [13] 10.8% [at 19 µM] | activity, negative = inhibition [14] 19.9% [at 19 µM] | activation [15] -1.53% [at 19 µM] | viability change, negative = cytotoxic [4] -11.5% [at 19 µM] | activity change, negative = cytotoxicity [9] -8.48% [at 31.6 µM] | activity change, negative = cytotoxicity [10] -0.892% [at 15.8 µM] | activity change, negative = cytotoxic [11] -0.224% [at 15.8 µM] | cytotoxicity [12] -5.57% [at 15.8 µM]

Cc1ccc(S(=O)(=O)NC(=O)NC2CCCC2)cc1
inactive: Potency [1] | Potency [2] | Potency [13] | Potency [14] | Potency [15] | Potency [4] | Potency [5] | Potency [7] | outcome [8] | Potency [9] | outcome [10] | Potency [11] | Potency [12]

CC(C)Cc1nccs1
inactive: Potency [1] | Potency [2] | Potency [13] | Potency [14] | Potency [15] | Potency [4] | Potency [5] | Potency [6] | Potency [7] | outcome [8] | Potency [9] | outcome [10] | Potency [11] | Potency [12]

C[Si](C)(C)O[Si](C)(C)O[Si](C)(C)C
inactive: Potency [1] | Potency [2] | Potency [13] | Potency [14] | Potency [15] | Potency [4] | Potency [5] | Potency [7] | outcome [8] | Potency [9] | outcome [10] | Potency [11] | Potency [12]

CCc1ccc(C(=O)C(C)CN2CCCCC2)cc1 (configuration not stated)
inactive: Potency [1] | Potency [2] | Potency [13] | Potency [14] | Potency [15] | Potency [4] | Potency [5] | Potency [7] | outcome [8] | Potency [9] | outcome [10] | Potency [11] | Potency [12]

CCC(CC)C(=O)O
inactive: Potency [1] | Potency [2] | Potency [13] | Potency [14] | Potency [15] | Potency [4] | Potency [6] | Potency [7] | outcome [8] | Potency [9] | outcome [10] | Potency [11] | Potency [12]

COc1ccc(C(=O)c2ccc(C)cc2)c(O)c1
inactive: Potency [1] | Potency [13] | Potency [4] | Potency [5] | Potency [7] | outcome [8] | Potency [17] | outcome [10] | Potency [12]
active: Potency [2] 11.4 µM | Potency [15] 27.6 µM | Potency [16] 7.78 µM | activity change, positive = activation [18] 16.4%

Nc1ccc(-c2ccc(F)cc2)cc1
active: Potency [2] 31.7 µM | Potency [15] 27.3 µM | Potency [16] 5.45 µM | activity change, positive = activation [18] 52%
inactive: Potency [1] | Potency [13] | Potency [14] | Potency [4] | Potency [19] | Potency [6] | Potency [7] | outcome [8] | Potency [9] | Potency [17] | outcome [10] | Potency [11] | Potency [12]

CC(C)(C(=O)O)c1ccc(C(O)CCCN2CCC(C(O)(c3ccccc3)c3ccccc3)CC2)cc1 (configuration not stated)
inactive: Potency [1] | Potency [2] | Potency [13] | Potency [14] | Potency [15] | Potency [4] | Potency [5] | Potency [6] | Potency [7] | Potency [9] | outcome [10] | Potency [11] | Potency [12]

CC/C=C/CCO
inactive: Potency [1] | Potency [2] | Potency [13] | Potency [4] | Potency [16] | Potency [7] | Potency [9] | Potency [17] | activity change, positive = activation [18] 5.37% | outcome [10] | Potency [11] | Potency [12]

CCc1cnc(C(=O)O)c(C(=O)O)c1
inactive: Potency [1] | Potency [2] | Potency [13] | Potency [14] | Potency [15] | Potency [4] | Potency [6] | Potency [7] | outcome [8] | Potency [9] | outcome [10] | Potency [11] | Potency [12]

CCOc1cc(OCC)c(C(C)=O)cc1OCC
active: Potency [1] 30.1 µM | Potency [13] 26.8 µM | Potency [15] 23.9 µM | Potency [11] 21.5 µM
inactive: Potency [2] | Potency [14] | Potency [16] | Potency [5] | Potency [6] | Potency [7] | outcome [8] | Potency [9] | activity change, positive = activation [18] -33.9% | outcome [10] | Potency [12]

CC(CCl)OC(C)CCl (configuration not stated)
inactive: Potency [1] | Potency [2] | Potency [13] | Potency [15] | Potency [4] | Potency [5] | Potency [6] | Potency [7] | outcome [8] | Potency [9] | outcome [10] | Potency [11] | Potency [12]

O=C(OC1C[C@H]2CC[C@@H](C1)[N+]21CCCC1)C(O)(c1ccccc1)c1ccccc1 (some centres not stated)
inactive: Potency [1] | Potency [2] | Potency [13] | Potency [14] | Potency [15] | Potency [4] | Potency [5] | Potency [6] | Potency [7] | Potency [9] | outcome [10] | Potency [11] | Potency [12]

CCC(C)C1N=C(C)C(C)S1 (configuration not stated)
inactive: Potency [1] | Potency [2] | Potency [3] | Potency [19] | Potency [16] | Potency [5] | Potency [7] | outcome [8] | Potency [9] | activity change, positive = activation [18] -2.96% | outcome [10] | Potency [11] | Potency [12]
